Results taken from the supplement of paper PMC10849652.
Of roughly 8,800 targets only a part is listed; those with a hit were picked by preference. About 0.5% of all pairs of compound and target were hits. A number with no mark means an inactive call.

Key:
Test in all cases: log2 fold change, soluble protein after heating vs DMSO (PISA); higher = thermal stabilisation; K562 lysate, 10 uM; active = over 0.2 and 3.5 SD of the protein, either way, in both replicates (recomputed)
nilotinib = compound: Cc1cn(-c2cc(NC(=O)c3ccc(C)c(Nc4nccc(-c5cccnc5)n4)c3)cc(C(F)(F)F)c2)cn1 [nilotinib]
How it was run: (§1)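 K562 pellets were dounce-homogenised in PBS pH 7.4 with 1 mM MgCl2, and the crude extract at 1 mg/mL protein was treated with 10 μM compound for 30 min. Aliquots were heated for 3 min across 48°C-58°C, pooled, and brought to 0.5% NP-40 at 4°C; soluble protein was the supernatant after 21,000xg for 90 min. Soluble protein was quantified by TMTpro 16plex LC-MS/MS with channel sums equalised, and reported as log2 fold change in thermal stability against DMSO controls, with values from duplicates.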

[1] = compound: Cc1nc(Nc2n[nH]c3c2CN(C(=O)N[C@H](CN(C)C)c2ccccc2)C3(C)C)c2sccc2n1
How it was run: as §1

dasatinib = compound: Cc1nc(Nc2ncc(C(=O)Nc3c(C)cccc3Cl)s2)cc(N2CCN(CCO)CC2)n1 [dasatinib]
How it was run: as §1

[2] = compound: Cc1ncc(-c2ccnc(Nc3ccc(S(C)(=O)=O)cc3)n2)n1C(C)C
How it was run: as §1

[3] = compound: Cn1cc(-c2ccc3c(c2)CCN3C(=O)Cc2cccc(C(F)(F)F)c2)c2c(N)ncnc21
How it was run: as §1

quisinostat = compound: Cn1cc(CNCC2CCN(c3ncc(C(=O)NO)cn3)CC2)c2ccccc21 [quisinostat]
How it was run: as §1

tipifarnib = compound: Cn1cncc1[C@@](N)(c1ccc(Cl)cc1)c1ccc2c(c1)c(-c1cccc(Cl)c1)cc(=O)n2C [tipifarnib]
How it was run: as §1

[4] = compound: NC(=O)Nc1cc(-c2cccc(F)c2)sc1C(=O)N[C@H]1CCCNC1
How it was run: as §1

[5] = compound: NC(=O)c1cnc(N[C@@H]2CCCC[C@@H]2N)nc1Nc1cccc(-n2nccn2)c1
How it was run: as §1

[6] = compound: NC1(c2ccc(-c3nc4ccn5c(=O)[nH]nc5c4cc3-c3ccccc3)cc2)CCC1
How it was run: as §1

## NCKAP1L (UniProt P55160)
Sequence of UniProt P55160 (P55160 whole entry, looked up): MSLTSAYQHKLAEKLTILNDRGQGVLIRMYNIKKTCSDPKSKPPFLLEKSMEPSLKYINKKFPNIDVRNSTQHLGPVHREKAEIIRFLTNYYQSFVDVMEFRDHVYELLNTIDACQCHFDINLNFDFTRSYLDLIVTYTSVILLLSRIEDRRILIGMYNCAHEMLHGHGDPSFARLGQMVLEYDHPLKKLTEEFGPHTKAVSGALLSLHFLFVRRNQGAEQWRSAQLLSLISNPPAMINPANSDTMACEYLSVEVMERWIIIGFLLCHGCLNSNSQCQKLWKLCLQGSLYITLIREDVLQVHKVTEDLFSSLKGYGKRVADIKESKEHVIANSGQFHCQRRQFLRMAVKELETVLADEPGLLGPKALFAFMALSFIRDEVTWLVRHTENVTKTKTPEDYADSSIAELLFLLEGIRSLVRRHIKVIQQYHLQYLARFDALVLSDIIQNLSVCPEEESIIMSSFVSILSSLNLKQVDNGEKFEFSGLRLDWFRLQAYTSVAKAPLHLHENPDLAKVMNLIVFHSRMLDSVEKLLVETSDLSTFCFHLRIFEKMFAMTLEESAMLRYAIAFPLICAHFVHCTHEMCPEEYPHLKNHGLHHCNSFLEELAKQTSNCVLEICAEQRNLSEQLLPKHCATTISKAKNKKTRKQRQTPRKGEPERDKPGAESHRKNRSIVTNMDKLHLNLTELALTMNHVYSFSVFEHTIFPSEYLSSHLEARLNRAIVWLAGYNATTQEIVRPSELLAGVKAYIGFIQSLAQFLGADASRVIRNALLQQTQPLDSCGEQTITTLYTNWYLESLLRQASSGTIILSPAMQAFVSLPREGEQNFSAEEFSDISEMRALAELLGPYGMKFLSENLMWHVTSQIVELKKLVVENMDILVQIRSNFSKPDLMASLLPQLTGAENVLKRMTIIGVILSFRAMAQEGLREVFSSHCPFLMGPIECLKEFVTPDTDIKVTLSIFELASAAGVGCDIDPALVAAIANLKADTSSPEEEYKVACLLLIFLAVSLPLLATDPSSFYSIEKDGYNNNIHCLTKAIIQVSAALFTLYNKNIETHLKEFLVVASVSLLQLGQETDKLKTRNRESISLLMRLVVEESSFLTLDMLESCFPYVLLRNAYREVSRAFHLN
nilotinib
  log2 fold change: 0.001
[1]
  log2 fold change: -0.017
dasatinib
  log2 fold change: -0.034
[2]
  log2 fold change: 0.072
[3]
  log2 fold change: 0.005
quisinostat
  log2 fold change: -0.034
tipifarnib
  log2 fold change: 0.032
[4]
  log2 fold change: 0.055
[5]
  log2 fold change: 0.017
[6]
  log2 fold change: 0.023

## MUC5AC (UniProt P98088)
nilotinib
  log2 fold change: 0.02
[1]
  log2 fold change: 0.048
[2]
  log2 fold change: 0.128
tipifarnib
  log2 fold change: -0.593 (active)

## MTCH2 (UniProt Q9Y6C9)
Sequence of UniProt Q9Y6C9 (Q9Y6C9 whole entry, looked up): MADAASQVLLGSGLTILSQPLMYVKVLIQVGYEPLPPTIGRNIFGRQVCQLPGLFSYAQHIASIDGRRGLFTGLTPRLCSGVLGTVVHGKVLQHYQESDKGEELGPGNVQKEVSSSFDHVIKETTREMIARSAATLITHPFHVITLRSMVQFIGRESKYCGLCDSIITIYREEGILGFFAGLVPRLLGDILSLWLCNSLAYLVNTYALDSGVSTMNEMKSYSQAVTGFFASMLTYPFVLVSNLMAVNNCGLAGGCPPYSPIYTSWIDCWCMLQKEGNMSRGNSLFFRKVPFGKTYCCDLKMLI
nilotinib
  log2 fold change: 0.044
[1]
  log2 fold change: -0.005
dasatinib
  log2 fold change: 0
[2]
  log2 fold change: -0.014
[3]
  log2 fold change: -0.024
quisinostat
  log2 fold change: -0.104
tipifarnib
  log2 fold change: 0.018
[4]
  log2 fold change: 0
[5]
  log2 fold change: -0.027
[6]
  log2 fold change: 0.001

## MYO1C (UniProt O00159)
nilotinib
  log2 fold change: 0.019
[1]
  log2 fold change: -0.013
dasatinib
  log2 fold change: 0.112
[2]
  log2 fold change: 0.005
[3]
  log2 fold change: -0.038
quisinostat
  log2 fold change: -0.052
tipifarnib
  log2 fold change: 0.019
[4]
  log2 fold change: -0.082
[5]
  log2 fold change: 0
[6]
  log2 fold change: -0.087

## MT-ATP8 (UniProt P03928)
Sequence of UniProt P03928 (P03928 whole entry, looked up): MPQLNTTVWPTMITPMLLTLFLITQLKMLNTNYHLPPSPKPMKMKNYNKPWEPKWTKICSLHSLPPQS
nilotinib
  log2 fold change: 0.055
[1]
  log2 fold change: 0.177
[2]
  log2 fold change: 0.214
quisinostat
  log2 fold change: 0.043
tipifarnib
  log2 fold change: 0.085
[4]
  log2 fold change: 0.056
[5]
  log2 fold change: -0.067
[6]
  log2 fold change: -0.084

## NUB1 isoform 2 (UniProt Q9Y5A7)
quisinostat
  log2 fold change: 0.205
[4]
  log2 fold change: -0.019

## NCOR1 (UniProt O75376)
nilotinib
  log2 fold change: 0.006
[1]
  log2 fold change: 0.012
dasatinib
  log2 fold change: -0.031
[2]
  log2 fold change: -0.019
[3]
  log2 fold change: 0.008
quisinostat
  log2 fold change: -0.064
tipifarnib
  log2 fold change: -0.046
[4]
  log2 fold change: 0.021
[5]
  log2 fold change: 0.029
[6]
  log2 fold change: 0.003

## NSA2 (UniProt O95478)
nilotinib
  log2 fold change: 0.102
[1]
  log2 fold change: -0.04
dasatinib
  log2 fold change: -0.323
[2]
  log2 fold change: -0.08
[3]
  log2 fold change: -0.113
tipifarnib
  log2 fold change: -0.004
[5]
  log2 fold change: 0.076
[6]
  log2 fold change: -0.15

## NUF2 (UniProt Q9BZD4)
nilotinib
  log2 fold change: -0.011
[1]
  log2 fold change: 0.002
dasatinib
  log2 fold change: -0.044
[2]
  log2 fold change: -0.005
[3]
  log2 fold change: 0.017
quisinostat
  log2 fold change: -0.012
tipifarnib
  log2 fold change: 0.003
[4]
  log2 fold change: 0.061
[5]
  log2 fold change: 0.013
[6]
  log2 fold change: -0.014

## PAGE4 (UniProt O60829)
Sequence of UniProt O60829 (O60829 whole entry, looked up): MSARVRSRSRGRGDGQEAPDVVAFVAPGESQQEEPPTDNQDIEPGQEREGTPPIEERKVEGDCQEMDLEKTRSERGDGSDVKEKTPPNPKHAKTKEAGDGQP
dasatinib
  log2 fold change: -0.086
[3]
  log2 fold change: -0.035
quisinostat
  log2 fold change: -0.097
[4]
  log2 fold change: 0.036
[5]
  log2 fold change: 0.04
[6]
  log2 fold change: 0.004

## NUMB isoform 2 (UniProt P49757)
Sequence of UniProt P49757 (P49757 whole entry, looked up): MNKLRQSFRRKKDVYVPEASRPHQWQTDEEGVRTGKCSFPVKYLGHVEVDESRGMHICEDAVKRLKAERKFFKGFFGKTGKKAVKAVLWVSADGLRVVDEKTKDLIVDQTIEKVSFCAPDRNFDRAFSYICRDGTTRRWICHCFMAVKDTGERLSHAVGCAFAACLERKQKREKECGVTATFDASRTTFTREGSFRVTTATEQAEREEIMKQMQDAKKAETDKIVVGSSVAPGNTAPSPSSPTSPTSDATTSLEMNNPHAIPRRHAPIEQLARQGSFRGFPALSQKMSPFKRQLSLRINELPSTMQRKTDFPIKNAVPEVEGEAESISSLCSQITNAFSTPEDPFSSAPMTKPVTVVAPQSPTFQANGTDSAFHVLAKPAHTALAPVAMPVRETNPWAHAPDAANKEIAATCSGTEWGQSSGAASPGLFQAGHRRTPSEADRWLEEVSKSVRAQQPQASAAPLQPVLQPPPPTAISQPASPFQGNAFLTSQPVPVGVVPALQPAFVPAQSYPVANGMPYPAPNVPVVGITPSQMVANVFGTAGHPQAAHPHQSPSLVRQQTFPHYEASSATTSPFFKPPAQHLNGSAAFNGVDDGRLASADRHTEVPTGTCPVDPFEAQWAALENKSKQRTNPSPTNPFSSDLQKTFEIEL
nilotinib
  log2 fold change: -0.293
[1]
  log2 fold change: -0.07
dasatinib
  log2 fold change: 0.227
[2]
  log2 fold change: 0.225
[3]
  log2 fold change: -0.127
tipifarnib
  log2 fold change: -0.068

## MYLK (UniProt Q15746)
nilotinib
  log2 fold change: 0.138
[1]
  log2 fold change: -0.197
[2]
  log2 fold change: -0.108
quisinostat
  log2 fold change: 0.048
tipifarnib
  log2 fold change: -0.035
[4]
  log2 fold change: -0.175
[5]
  log2 fold change: 0.079

## NAA35 (UniProt Q5VZE5)
nilotinib
  log2 fold change: -0.019
[1]
  log2 fold change: 0.014
dasatinib
  log2 fold change: -0.005
[2]
  log2 fold change: 0.009
[3]
  log2 fold change: 0.01
quisinostat
  log2 fold change: -0.075
tipifarnib
  log2 fold change: 0.034
[4]
  log2 fold change: 0.001
[5]
  log2 fold change: -0.035
[6]
  log2 fold change: 0.016

## ORC3 (UniProt Q9UBD5)
nilotinib
  log2 fold change: 0.038
[1]
  log2 fold change: -0.062
[2]
  log2 fold change: 0.059
tipifarnib
  log2 fold change: -0.084
[5]
  log2 fold change: -0.053

## MYH6 (UniProt P13533)
quisinostat
  log2 fold change: -0.007
[4]
  log2 fold change: 0.082
[5]
  log2 fold change: 0.092
[6]
  log2 fold change: -0.114

## NEXN (UniProt Q0ZGT2)
nilotinib
  log2 fold change: -0.022
[1]
  log2 fold change: -0.011
dasatinib
  log2 fold change: 0.043
[2]
  log2 fold change: -0.051
[3]
  log2 fold change: 0.027
tipifarnib
  log2 fold change: -0.043
[5]
  log2 fold change: -0.149
[6]
  log2 fold change: -0.002

## NUDT5 (UniProt C9JYY9)
nilotinib
  log2 fold change: -0.049
[1]
  log2 fold change: 0.02
[2]
  log2 fold change: 0.228
tipifarnib
  log2 fold change: -0.068
[6]
  log2 fold change: -0.119

## NPLOC4 (UniProt I3L3I1)
dasatinib
  log2 fold change: 0.057
[3]
  log2 fold change: -0.116
quisinostat
  log2 fold change: -0.986 (active)
[4]
  log2 fold change: 0.196

## MTHFD1 (UniProt V9GZ32)
nilotinib
  log2 fold change: -0.43
[1]
  log2 fold change: -0.802
[2]
  log2 fold change: -0.041
tipifarnib
  log2 fold change: 0.188
[5]
  log2 fold change: -0.185

## PAPOLG (UniProt Q9BWT3)
nilotinib
  log2 fold change: 0.025
[1]
  log2 fold change: -0.025
dasatinib
  log2 fold change: -0.023
[2]
  log2 fold change: 0.031
[3]
  log2 fold change: 0.079
quisinostat
  log2 fold change: -0.056
tipifarnib
  log2 fold change: 0.079
[4]
  log2 fold change: -0.054
[6]
  log2 fold change: 0.445

## NSUN7 (UniProt Q8NE18)
quisinostat
  log2 fold change: -0.573 (active)
[4]
  log2 fold change: 0.01
[5]
  log2 fold change: 0.009
[6]
  log2 fold change: -0.031

## MRPL58 (UniProt Q14197)
nilotinib
  log2 fold change: -0.022
[1]
  log2 fold change: 0.045
dasatinib
  log2 fold change: -0.008
[2]
  log2 fold change: -0.012
[3]
  log2 fold change: 0.021
quisinostat
  log2 fold change: 0.017
tipifarnib
  log2 fold change: 0.003
[4]
  log2 fold change: 0.055
[5]
  log2 fold change: 0.025
[6]
  log2 fold change: -0.032

## NUDT6 (UniProt P53370)
Sequence of UniProt P53370 (P53370 whole entry, looked up): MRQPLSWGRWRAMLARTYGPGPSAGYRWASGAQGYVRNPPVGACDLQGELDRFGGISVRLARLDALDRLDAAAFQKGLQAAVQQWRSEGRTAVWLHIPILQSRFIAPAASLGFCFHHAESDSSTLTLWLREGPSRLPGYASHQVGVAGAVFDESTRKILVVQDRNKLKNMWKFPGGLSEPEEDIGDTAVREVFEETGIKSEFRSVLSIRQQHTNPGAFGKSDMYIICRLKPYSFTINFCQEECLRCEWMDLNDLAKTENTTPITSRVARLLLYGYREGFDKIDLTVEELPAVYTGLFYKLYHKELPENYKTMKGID
dasatinib
  log2 fold change: -0.013
[3]
  log2 fold change: 0.032
quisinostat
  log2 fold change: 0.021
[4]
  log2 fold change: -0.03
[6]
  log2 fold change: -0.058

## NFAT5 isoform 4 (UniProt O94916)
quisinostat
  log2 fold change: 0.014
[4]
  log2 fold change: 0.012

## OCRL (UniProt Q01968)
nilotinib
  log2 fold change: -0.095
[1]
  log2 fold change: 0.083
dasatinib
  log2 fold change: -0.044
[2]
  log2 fold change: -0.051
[3]
  log2 fold change: 0.053
quisinostat
  log2 fold change: -0.089
tipifarnib
  log2 fold change: 0.048
[4]
  log2 fold change: -0.018
[5]
  log2 fold change: -0.012
[6]
  log2 fold change: 0.024

## MYO10 (UniProt Q9HD67)
nilotinib
  log2 fold change: -0.019
[1]
  log2 fold change: -0.021
[2]
  log2 fold change: 0.126
quisinostat
  log2 fold change: 0.074
tipifarnib
  log2 fold change: -0.063
[4]
  log2 fold change: -0.051
[6]
  log2 fold change: -0.161

## MYD88 isoform 6 (UniProt Q99836)
nilotinib
  log2 fold change: -0.003
[1]
  log2 fold change: 0.001
dasatinib
  log2 fold change: -0.021
[2]
  log2 fold change: -0.027
[3]
  log2 fold change: 0.024
quisinostat
  log2 fold change: -0.033
tipifarnib
  log2 fold change: 0.004
[4]
  log2 fold change: 0
[5]
  log2 fold change: 0.03
[6]
  log2 fold change: 0.054

## NAA16 (UniProt Q6N069)
Sequence of UniProt Q6N069 (Q6N069 whole entry, looked up): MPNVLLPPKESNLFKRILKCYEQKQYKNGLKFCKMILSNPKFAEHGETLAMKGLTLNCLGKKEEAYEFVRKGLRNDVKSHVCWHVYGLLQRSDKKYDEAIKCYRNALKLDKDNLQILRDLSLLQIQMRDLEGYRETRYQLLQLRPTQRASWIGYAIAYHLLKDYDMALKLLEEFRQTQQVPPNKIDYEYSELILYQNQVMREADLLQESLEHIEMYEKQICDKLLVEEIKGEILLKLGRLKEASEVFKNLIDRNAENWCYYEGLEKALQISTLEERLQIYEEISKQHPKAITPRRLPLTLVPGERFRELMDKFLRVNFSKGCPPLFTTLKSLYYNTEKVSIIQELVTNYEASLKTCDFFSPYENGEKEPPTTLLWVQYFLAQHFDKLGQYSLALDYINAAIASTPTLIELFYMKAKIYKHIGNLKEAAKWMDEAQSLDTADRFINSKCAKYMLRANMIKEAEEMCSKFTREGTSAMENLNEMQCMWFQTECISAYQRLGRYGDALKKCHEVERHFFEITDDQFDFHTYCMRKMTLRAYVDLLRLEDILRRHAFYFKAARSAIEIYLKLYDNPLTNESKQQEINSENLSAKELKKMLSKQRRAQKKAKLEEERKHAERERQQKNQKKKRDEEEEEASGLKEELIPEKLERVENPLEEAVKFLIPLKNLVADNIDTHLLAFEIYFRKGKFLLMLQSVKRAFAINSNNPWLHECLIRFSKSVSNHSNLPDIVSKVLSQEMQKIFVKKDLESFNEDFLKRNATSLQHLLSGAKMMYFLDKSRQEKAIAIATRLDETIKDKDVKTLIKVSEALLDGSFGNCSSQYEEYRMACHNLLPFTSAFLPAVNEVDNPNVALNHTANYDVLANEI
nilotinib
  log2 fold change: 0.068
[1]
  log2 fold change: -0.139
dasatinib
  log2 fold change: -0.042
[2]
  log2 fold change: 0.039
[3]
  log2 fold change: 0.071
tipifarnib
  log2 fold change: -0.015
[5]
  log2 fold change: 0.08

## NUP93 (UniProt Q8N1F7)
Sequence of UniProt Q8N1F7 (Q8N1F7 whole entry, looked up): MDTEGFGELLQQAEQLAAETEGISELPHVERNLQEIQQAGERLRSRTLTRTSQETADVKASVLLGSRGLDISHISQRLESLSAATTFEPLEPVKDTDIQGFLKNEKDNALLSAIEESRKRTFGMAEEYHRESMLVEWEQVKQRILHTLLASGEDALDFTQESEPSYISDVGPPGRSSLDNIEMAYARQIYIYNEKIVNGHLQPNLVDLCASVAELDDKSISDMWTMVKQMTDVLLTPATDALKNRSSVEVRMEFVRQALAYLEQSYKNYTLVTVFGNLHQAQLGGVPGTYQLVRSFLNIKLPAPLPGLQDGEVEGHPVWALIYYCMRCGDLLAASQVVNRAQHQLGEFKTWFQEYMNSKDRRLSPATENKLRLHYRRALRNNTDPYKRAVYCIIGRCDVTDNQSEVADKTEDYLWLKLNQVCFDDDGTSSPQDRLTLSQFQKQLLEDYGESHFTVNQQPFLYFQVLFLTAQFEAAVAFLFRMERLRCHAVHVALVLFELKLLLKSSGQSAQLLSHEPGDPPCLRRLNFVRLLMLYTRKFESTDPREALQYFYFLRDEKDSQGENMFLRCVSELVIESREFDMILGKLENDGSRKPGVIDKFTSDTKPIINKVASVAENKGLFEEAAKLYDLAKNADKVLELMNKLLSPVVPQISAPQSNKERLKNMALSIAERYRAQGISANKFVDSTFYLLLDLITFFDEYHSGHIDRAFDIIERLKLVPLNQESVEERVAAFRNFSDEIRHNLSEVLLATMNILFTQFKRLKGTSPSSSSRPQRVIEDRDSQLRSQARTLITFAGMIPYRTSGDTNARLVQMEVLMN
nilotinib
  log2 fold change: -0.02
[1]
  log2 fold change: 0.001
dasatinib
  log2 fold change: -0.098
[2]
  log2 fold change: -0.006
[3]
  log2 fold change: 0.031
quisinostat
  log2 fold change: 0.037
tipifarnib
  log2 fold change: -0.04
[4]
  log2 fold change: 0.021
[5]
  log2 fold change: 0.018
[6]
  log2 fold change: -0.005

## NTMT1 (UniProt S4R338)
[5]
  log2 fold change: -0.027

## NR2C2 isoform 2 (UniProt P49116)
dasatinib
  log2 fold change: -0.033
[3]
  log2 fold change: 0.064
quisinostat
  log2 fold change: -0.054
[4]
  log2 fold change: 0.04
[5]
  log2 fold change: -0.025
[6]
  log2 fold change: -0.048

## MYBL2 (UniProt P10244)
Sequence of UniProt P10244 (P10244 whole entry, looked up): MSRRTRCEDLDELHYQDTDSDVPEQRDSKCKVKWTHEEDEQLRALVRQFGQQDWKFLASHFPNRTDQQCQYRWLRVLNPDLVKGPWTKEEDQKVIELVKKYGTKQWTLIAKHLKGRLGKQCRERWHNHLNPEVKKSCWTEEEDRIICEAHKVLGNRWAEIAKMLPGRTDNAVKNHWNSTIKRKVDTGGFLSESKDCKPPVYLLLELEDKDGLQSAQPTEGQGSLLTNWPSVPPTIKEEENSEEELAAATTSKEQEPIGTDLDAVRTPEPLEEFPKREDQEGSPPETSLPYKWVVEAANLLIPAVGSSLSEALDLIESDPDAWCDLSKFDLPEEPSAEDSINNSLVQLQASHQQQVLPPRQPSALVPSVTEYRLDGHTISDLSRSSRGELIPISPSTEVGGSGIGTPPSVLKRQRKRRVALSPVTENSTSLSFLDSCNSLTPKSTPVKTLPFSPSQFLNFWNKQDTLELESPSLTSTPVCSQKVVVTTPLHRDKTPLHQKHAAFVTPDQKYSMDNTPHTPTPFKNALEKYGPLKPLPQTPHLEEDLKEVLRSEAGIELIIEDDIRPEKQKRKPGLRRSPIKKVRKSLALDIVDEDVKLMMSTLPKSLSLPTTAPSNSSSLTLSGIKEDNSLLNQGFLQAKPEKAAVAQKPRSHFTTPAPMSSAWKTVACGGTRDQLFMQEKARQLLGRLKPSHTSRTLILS
dasatinib
  log2 fold change: -0.055
[3]
  log2 fold change: -0.012
quisinostat
  log2 fold change: -0.071
[4]
  log2 fold change: -0.021
[6]
  log2 fold change: -0.015

## P2RY1 (UniProt P47900)
dasatinib
  log2 fold change: 0.012
[3]
  log2 fold change: -0.027
[5]
  log2 fold change: -0.182
[6]
  log2 fold change: 0.004

## PARD3B (UniProt Q8TEW8)
dasatinib
  log2 fold change: 0.051
[3]
  log2 fold change: -0.095
[6]
  log2 fold change: 0.174
